In PubChem BioAssay (NCI) one finds growth data, which are given here for 22 compounds.

About 83,000 compounds went through this panel and 20% of them were active in at least one assay; those are over-represented in the sample as a whole.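 Cells were grown in 96-well plates and exposed to the test compound at a single concentration for 48 hours; results are reported as percent growth, with values below 10 considered active.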 The source made the active and inactive calls.

In the test the test system is OVCAR-8 ovarian. As to the kind of experiment: NCI-60 one-dose screen, 48 h (100 = growth as untreated, 0 = no growth, -100 = all killed). To be noted: 10 µM.
Consider `CC1=CC2OC34COC3CC(OC(=O)C(F)(F)F)C4(C)C2(C)CC1` (configuration not stated), for which the growth was 106% (inactive).
The result for `CCCCOCCOCCOCc1cc2c(cc1Br)OCO2` reads 97.8% (inactive); that for `CCCCCCCCCCN=C(c1ccc(N(C)C)cc1)c1ccc(N(C)C)cc1`, 30.9% (inactive); that for `COc1cccc2c1C(=O)c1c(O)c3c(c(O)c1C2=O)C[C@@](O)(C(=O)COC(=O)c1cccnc1)C[C@@H]3OC1CC(N)C(O)C(C)O1` (some centres not stated), -15.8% (active).
The result for `COc1ccc(/C(=C/c2cc(OC)c(OC)cc2[N+](=O)[O-])C(=O)O)cc1` reads 109% (inactive); that for `Nc1ccccc1NC(=O)CCCCCCC(=O)Nc1ccc2c(c1)/C(=C/c1ccc[nH]1)C(=O)N2`, 26.2% (inactive); that for `CCOC(=O)c1c(C)n(-c2ccc(Cl)cc2)c2ccc(OC(=O)/C=C/c3ccccc3)cc12`, 88.8% (inactive).
The same measure for `Cc1nnc2c3nnc(-c4ccc(Cl)cc4)n3c3ccccc3n12`: 98.1% (inactive).
For `CCOc1ccc2c(c1)CC[C@@H]1[C@@H]2CC[C@]2(C)[C@@H](O)[C@@H](O)C[C@@H]12`, the growth is 95.1% (inactive).
The same measure for `COC(=O)[C@]12CC[C@@H](C)[C@H](C)[C@@H]1C1=CC[C@@H]3[C@@]4(C)CC(=O)[C@H](O)[C@@](C)(CO)[C@@H]4C(=O)C[C@@]3(C)[C@]1(C)CC2`: -8.97% (active); for `CCCCn1c(=O)[nH]c2c(c1=O)C(c1ccc(Cl)cc1)c1c([nH]c(=O)n(CCCC)c1=O)N2`: 99.5% (inactive); for `CCC(CCNc1cc(OC)cc2cccnc12)CN1C(=O)c2ccccc2C1=O` (configuration not stated): 109% (inactive).
The same measure for `COc1ccc(C(=O)c2sc3nc(-c4cccs4)ccc3c2N)cc1OC`: 53% (inactive); for `O=C/C=C/c1ccc([N+](=O)[O-])cc1Cl`: 91.2% (inactive).
The result for `C/C(=N\NC(=O)c1sc(=S)n(C)c1N)c1cc2ccccc2o1` reads 69.6% (inactive); that for `Cc1ccc(-c2cc(C(=O)Nc3ccc(S(=O)(=O)N4CCCCC4)cc3)[nH]n2)c(O)c1`, 58.7% (inactive); that for `CC(=O)OC1Oc2ccccc2-c2oc(=O)c(-c3ccc(F)cc3)cc21` (configuration not stated), 77.7% (inactive).
Consider `COc1ccc(Nc2nc(NCc3ccccc3)c3ccccc3n2)cc1`, for which the growth is 6.75% (active).
Take `CCOC(=O)c1c(O)c2cc(-c3ccccc3)nc(OCC)c2c(=O)n1C`: the growth is 104% (inactive).
The result for `COc1ccc(-c2nnc(SCC(=O)c3ccccc3)o2)cc1` reads 109% (inactive).
Take `CC(=O)Oc1c(C)c(C)c2c(c1C)CCC(C)(CC(=O)OCCCCCCCCCCC[P+](c1ccccc1)(c1ccccc1)c1ccccc1)O2` (configuration not stated): the growth was -44.1% (active).
The same measure for `Cc1ccccc1[P+](Cc1ccccc1)(c1ccccc1)c1ccccc1`: 10% (inactive).
